According to PubChem BioAssay AID1159580 (chemical genetic matrix, 2015):
Out of some 5,500 compounds screened, about 2,000 (36%) were called active. Not shown: some 18% with an inconclusive outcome. No stated cut-off is given here; in the data, active means normalized growth mostly below about 0.91 (no sharp cut-off); inconclusive means no clear call, values can overlap the other calls; inactive means mostly above about 0.92. The list shows a part of the results.

Assay: chemical genetic growth profiling, strain panel (AID 1159580);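 further: tested at 20 µM; growth read once vehicle control cultures reached saturation at 30 °C; 1 = growth at the plate median or of vehicle wells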
Settings: S. cerevisiae deletion strains, growth OD

Measured: normalized growth

COc1ccc(CNC(=O)/C=C/c2ccc3[nH]cc(CCN(C)C)c3c2)cc1
inactive: locus YAL040C, strain CLN3, stronger effect = lower value 1.1 | locus YCL061C, strain MRC1 (second series), stronger effect = lower value 0.991 | locus YER002W, strain NOP16, stronger effect = lower value 0.997 | locus YGR078C, strain PAC10, stronger effect = lower value 0.987 | locus YMR263W, strain SAP30, stronger effect = lower value 0.98 | locus YNL153C, strain GIM3, stronger effect = lower value 0.985 | locus YNL175C, strain NOP13, stronger effect = lower value 1.01 | locus YNL197C, strain WHI3, stronger effect = lower value 1 | locus YNL224C, strain SQS1, stronger effect = lower value 0.986 | locus YOR083W, strain WHI5 (second series), stronger effect = lower value 1.01

COC(=O)CC1C(C)(C(=O)c2ccoc2)CC2OCC34C(CC(=O)OC)C5(C)CC36OC3(C)OC1(C(OC(C)=O)C6(OC(C)=O)C5OC(=O)C(C)C)C24O3 (configuration not stated)
inactive: locus YAL021C, strain ccr4, stronger effect = lower value 0.995 | locus YAL026C, strain drs2, stronger effect = lower value 0.967 | locus YAL030W, strain snc1, stronger effect = lower value 0.975 | locus YBL061C, strain skt5, stronger effect = lower value 0.978 | locus YBR009C, strain hhf1, stronger effect = lower value 0.949 | locus YBR023C, strain chs3, stronger effect = lower value 0.987 | locus YBR171W, strain sec66, stronger effect = lower value 0.981 | locus YBR231C, strain swc5, stronger effect = lower value 0.993 | locus YBR279W, strain paf1, stronger effect = lower value 0.996 | locus YCL011C, strain gbp2, stronger effect = lower value 0.972 | locus YCL016C, strain dcc1, stronger effect = lower value 0.99 | locus YCL061C, strain MRC1, stronger effect = lower value 0.995 | locus YCL069W, strain vba3, stronger effect = lower value 0.979 | locus YCR088W, strain abp1, stronger effect = lower value 0.983 | locus YDL005C, strain med2, stronger effect = lower value 0.97 | locus YDL040C, strain nat1, stronger effect = lower value 0.986 | locus YDR001C, strain nth1, stronger effect = lower value 0.986 | locus YDR069C, strain doa4, stronger effect = lower value 0.99 | locus YDR137W, strain rgp1, stronger effect = lower value 0.975 | locus YDR159W, strain sac3, stronger effect = lower value 0.968 | locus YDR195W, strain ref2 0.944 | locus YDR297W, strain sur2, stronger effect = lower value 0.978 | locus YDR334W, strain swr1, stronger effect = lower value 0.969 | locus YDR335W, strain msn5, stronger effect = lower value 0.987 | locus YDR392W, strain spt3, stronger effect = lower value 0.911 | locus YEL003W, strain gim4, stronger effect = lower value 0.971 | locus YEL037C, strain rad23, stronger effect = lower value 0.967 | locus YEL061C, strain CIN8 (second series), stronger effect = lower value 0.975 | locus YER015W, strain faa2, stronger effect = lower value 0.987 | locus YER016W, strain bim1, stronger effect = lower value 0.98 | locus YER111C, strain swi4, stronger effect = lower value 0.959 | locus YER155C, strain BEM2 (second series), stronger effect = lower value 1.01 | locus YFR010W, strain ubp6, stronger effect = lower value 0.978 | locus YGL167C, strain pmr1, stronger effect = lower value 0.959 | locus YGL173C, strain kem1, stronger effect = lower value 0.97 | locus YGL227W, strain vid30, stronger effect = lower value 0.97 | locus YGL240W, strain doc1, stronger effect = lower value 0.988 | locus YGL253W, strain hxk2, stronger effect = lower value 0.966 | locus YHR013C, strain ard1, stronger effect = lower value 0.952 | locus YHR027C, strain rpn1, stronger effect = lower value 0.985 | locus YHR142W, strain chs7, stronger effect = lower value 0.994 | locus YJL092W, strain hpr5, stronger effect = lower value 0.987 | locus YJL095W, strain BCK1 (second series), stronger effect = lower value 0.993 | locus YJL115W, strain asf1, stronger effect = lower value 0.988 | locus YJL129C, strain trk1, stronger effect = lower value 0.975 | locus YJL154C, strain vps35, stronger effect = lower value 0.984 | locus YJL164C, strain tpk1, stronger effect = lower value 1 | locus YJL166W, strain qcr8, stronger effect = lower value 0.996 | locus YJL187C, strain SWE1, stronger effect = lower value 0.984 | locus YKL160W, strain elf1, stronger effect = lower value 1.01 | locus YKR026C, strain gcn3, stronger effect = lower value 0.976 | locus YKR091W, strain srl3, stronger effect = lower value 0.96 | locus YLL001W, strain dnm1, stronger effect = lower value 1.01 | locus YLL026W, stronger effect = lower value 0.993 | locus YLL041C, strain sdh2, stronger effect = lower value 0.996 | locus YLR027C, strain aat2, stronger effect = lower value 0.982 | locus YLR221C, strain rsa3, stronger effect = lower value 0.999 | locus YLR258W, strain gsy2, stronger effect = lower value 0.964 | locus YLR262C, strain YPT6 (second series), stronger effect = lower value 0.983 | locus YLR320W, strain mms22, stronger effect = lower value 0.993 | locus YLR342W, strain FKS1, stronger effect = lower value 0.963 | locus YLR357W, strain rsc2, stronger effect = lower value 1.02 | locus YLR370C, strain arc18, stronger effect = lower value 0.981 | locus YLR384C, strain iki3, stronger effect = lower value 0.97 | locus YML120C, strain ndi1, stronger effect = lower value 0.987 | locus YMR058W, strain fet3, stronger effect = lower value 0.975 | locus YMR125W, strain sto1, stronger effect = lower value 0.995 | locus YMR129W, stronger effect = lower value 0.966 | locus YMR205C, strain PFK2, stronger effect = lower value 0.957 | locus YMR231W, strain pep5, stronger effect = lower value 0.977 | locus YNL071W, strain lat1, stronger effect = lower value 0.982 | locus YNL209W, strain ssb2, stronger effect = lower value 0.988 | locus YNL248C, strain rpa49, stronger effect = lower value 1.02 | locus YNL322C, strain KRE1 (second series), stronger effect = lower value 0.969 | locus YNR049C, strain mso1, stronger effect = lower value 0.973 | locus YOR001W, strain rrp6, stronger effect = lower value 1.04 | locus YOR070C, strain gyp1, stronger effect = lower value 1.03 | locus YOR080W, strain dia2, stronger effect = lower value 0.982 | locus YOR083W, strain WHI5, stronger effect = lower value 1.01 | locus YOR106W, strain vam3, stronger effect = lower value 0.991 | locus YOR265W, strain rbl2, stronger effect = lower value 0.992 | locus YOR270C, strain vph1, stronger effect = lower value 0.856 | locus YOR290C, strain snf2, stronger effect = lower value 0.895 | locus YPL051W, strain arl3, stronger effect = lower value 0.993 | locus YPL078C, strain atp4, stronger effect = lower value 0.99 | locus YPL106C, strain sse1, stronger effect = lower value 0.985 | locus YPL240C, strain hsp82, stronger effect = lower value 0.947
